Experimental data from article PMC7862700, “An all-to-all approach to the identification of sequence-specific readers for epigenetic DNA modifications on cytosine”.

What was measured:
Assay in all cases: DAPPL (digital affinity profiling via proximity ligation, sequencing); 10 mM Tris-HCl pH 7.5, 50 mM NaCl, 1 mM DTT, 4% glycerol, room temperature, 30 min; GST-TFs on glutathione beads, 16-mer random dsDNA library, 0.1% formaldehyde crosslink after washing; high values mean tight binding
Conditions in all cases: protein: recombinant; tags: N-terminal GST; dsDNA, one strand shown
ERF = target: T1, ERF (Homo sapiens, UniProt P50548 1-548)
T1 sequence: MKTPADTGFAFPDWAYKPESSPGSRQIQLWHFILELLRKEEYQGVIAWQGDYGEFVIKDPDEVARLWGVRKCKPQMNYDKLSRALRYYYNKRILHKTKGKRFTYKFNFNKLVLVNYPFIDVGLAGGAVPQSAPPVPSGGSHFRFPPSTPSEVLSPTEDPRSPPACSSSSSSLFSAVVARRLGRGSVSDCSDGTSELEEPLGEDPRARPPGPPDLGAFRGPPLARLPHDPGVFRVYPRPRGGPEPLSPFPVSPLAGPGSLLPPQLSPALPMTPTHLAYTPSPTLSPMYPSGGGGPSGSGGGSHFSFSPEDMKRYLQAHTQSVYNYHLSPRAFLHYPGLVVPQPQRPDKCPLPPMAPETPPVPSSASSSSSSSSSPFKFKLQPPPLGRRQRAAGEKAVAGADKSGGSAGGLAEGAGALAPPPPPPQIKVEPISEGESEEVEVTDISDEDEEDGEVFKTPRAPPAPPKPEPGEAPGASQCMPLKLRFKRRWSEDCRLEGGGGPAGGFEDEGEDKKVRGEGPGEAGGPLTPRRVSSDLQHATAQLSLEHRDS
Summary of the method: (§1)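 Sequencing on an Illumina NextSeq500 followed washing, crosslinking with 0.1% formaldehyde, proximity ligation (BsaI/T4 ligase, 1 h, 37 °C) and PCR amplification of pools that had been incubated for 30 min at room temperature with 200 nmole of a random double-stranded 16-mer DNA library in Tris/NaCl/DTT/glycerol buffer. Each pool held DNA-barcoded human transcription factors, expressed in yeast as GST fusions and captured on glutathione beads, plus a tag-only sample. Binding signal is a hexamer's read frequency for a factor divided by its frequency in the tag-only sample.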

ETV3L = target: T2, ETV3L (Homo sapiens, UniProt Q6ZN32 1-361)
T2 sequence: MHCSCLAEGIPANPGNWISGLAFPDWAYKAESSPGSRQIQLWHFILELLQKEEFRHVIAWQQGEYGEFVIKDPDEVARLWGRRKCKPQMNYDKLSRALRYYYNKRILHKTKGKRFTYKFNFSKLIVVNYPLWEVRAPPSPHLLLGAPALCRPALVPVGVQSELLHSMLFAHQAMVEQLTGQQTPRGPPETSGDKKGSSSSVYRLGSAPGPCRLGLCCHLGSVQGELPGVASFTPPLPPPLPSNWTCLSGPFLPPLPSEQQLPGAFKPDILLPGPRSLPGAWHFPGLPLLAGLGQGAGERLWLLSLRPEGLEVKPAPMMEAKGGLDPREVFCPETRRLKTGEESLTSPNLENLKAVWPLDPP
Summary of the method: as §1

ETS2 = target: T3, ETS2 (Homo sapiens, UniProt P15036 1-469)
T3 sequence: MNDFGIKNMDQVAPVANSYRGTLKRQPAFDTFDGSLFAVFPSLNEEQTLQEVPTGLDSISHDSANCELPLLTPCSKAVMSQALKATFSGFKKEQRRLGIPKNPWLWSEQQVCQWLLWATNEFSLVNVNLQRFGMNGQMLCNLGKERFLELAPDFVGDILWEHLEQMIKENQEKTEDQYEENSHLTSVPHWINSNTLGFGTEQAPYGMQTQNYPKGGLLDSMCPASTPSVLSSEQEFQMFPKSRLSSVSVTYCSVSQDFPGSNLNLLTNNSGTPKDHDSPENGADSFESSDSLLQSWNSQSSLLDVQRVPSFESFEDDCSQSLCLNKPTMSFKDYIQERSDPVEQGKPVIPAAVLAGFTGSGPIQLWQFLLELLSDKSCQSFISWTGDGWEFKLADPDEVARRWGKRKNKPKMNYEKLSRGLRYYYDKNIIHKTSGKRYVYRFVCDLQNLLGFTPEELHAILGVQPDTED
Summary of the method: as §1

SPDEF = target: T4, SPDEF (Homo sapiens, UniProt O95238 1-335)
T4 sequence: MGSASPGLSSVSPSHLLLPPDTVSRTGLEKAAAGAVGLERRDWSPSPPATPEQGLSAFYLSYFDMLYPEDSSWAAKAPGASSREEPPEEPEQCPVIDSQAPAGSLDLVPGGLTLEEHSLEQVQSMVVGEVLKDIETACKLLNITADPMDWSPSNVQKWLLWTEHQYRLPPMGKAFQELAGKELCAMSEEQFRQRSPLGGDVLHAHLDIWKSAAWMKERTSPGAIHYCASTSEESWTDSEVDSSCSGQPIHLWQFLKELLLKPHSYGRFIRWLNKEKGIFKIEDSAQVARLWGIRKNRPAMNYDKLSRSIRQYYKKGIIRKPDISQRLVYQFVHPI
Summary of the method: as §1

ETV7 = target: T5, ETV7 (Homo sapiens, UniProt Q9Y603 1-341)
T5 sequence: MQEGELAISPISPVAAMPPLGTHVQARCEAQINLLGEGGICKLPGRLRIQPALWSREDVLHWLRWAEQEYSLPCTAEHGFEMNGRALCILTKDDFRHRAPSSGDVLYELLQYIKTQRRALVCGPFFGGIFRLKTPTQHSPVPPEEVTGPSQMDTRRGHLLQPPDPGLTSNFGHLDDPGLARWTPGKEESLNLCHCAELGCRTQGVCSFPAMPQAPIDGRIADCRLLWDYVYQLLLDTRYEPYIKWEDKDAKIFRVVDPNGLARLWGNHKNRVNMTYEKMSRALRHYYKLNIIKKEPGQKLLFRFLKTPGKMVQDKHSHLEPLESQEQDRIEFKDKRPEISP
Summary of the method: as §1

ELF5 = target: T6, ELF5 (Homo sapiens, UniProt Q9UKW6-2 1-255)
T6 sequence: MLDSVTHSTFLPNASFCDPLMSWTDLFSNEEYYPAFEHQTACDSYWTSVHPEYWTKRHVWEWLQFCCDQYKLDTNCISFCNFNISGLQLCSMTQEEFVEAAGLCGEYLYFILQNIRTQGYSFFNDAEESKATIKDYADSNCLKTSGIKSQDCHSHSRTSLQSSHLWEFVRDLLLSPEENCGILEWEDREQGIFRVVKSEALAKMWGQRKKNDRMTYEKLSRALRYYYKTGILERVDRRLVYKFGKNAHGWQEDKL
Summary of the method: as §1

ETV3 = target: T7, ETV3 (Homo sapiens, UniProt P41162-2 1-143)
T7 sequence: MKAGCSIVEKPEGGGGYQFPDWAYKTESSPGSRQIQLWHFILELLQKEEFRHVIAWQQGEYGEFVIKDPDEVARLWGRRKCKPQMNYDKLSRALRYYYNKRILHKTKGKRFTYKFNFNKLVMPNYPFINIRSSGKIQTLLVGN
Summary of the method: as §1

ETV6 = ETV6 (Homo sapiens, UniProt P41212 1-452)
Summary of the method: as §1

Sequence of ETV6 (P41212 whole entry): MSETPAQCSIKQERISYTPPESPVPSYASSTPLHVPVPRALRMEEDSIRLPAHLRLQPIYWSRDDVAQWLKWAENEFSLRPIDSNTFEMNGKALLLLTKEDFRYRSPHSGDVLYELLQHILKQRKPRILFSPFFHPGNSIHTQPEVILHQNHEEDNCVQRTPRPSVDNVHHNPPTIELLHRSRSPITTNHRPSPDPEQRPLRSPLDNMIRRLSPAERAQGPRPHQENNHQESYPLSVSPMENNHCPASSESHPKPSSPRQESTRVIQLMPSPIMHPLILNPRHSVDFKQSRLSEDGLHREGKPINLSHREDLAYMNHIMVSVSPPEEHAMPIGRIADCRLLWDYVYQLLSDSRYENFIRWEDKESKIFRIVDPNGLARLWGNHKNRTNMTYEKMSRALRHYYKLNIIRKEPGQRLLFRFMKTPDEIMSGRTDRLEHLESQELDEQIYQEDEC

Row | Sequence | binding signal (ERF) | binding signal (ETV3L) | binding signal (ETS2) | binding signal (SPDEF) | binding signal (ETV7) | binding signal (ELF5) | binding signal (ETV3) | binding signal (ETV6)
1 | TGCCTT | 1.24 fold enrichment (6-mer frequency, TF over GST control) | 1.52 fold enrichment (6-mer frequency, TF over GST control) | 1.38 fold enrichment (6-mer frequency, TF over GST control) | 1.32 fold enrichment (6-mer frequency, TF over GST control) | 1.28 fold enrichment (6-mer frequency, TF over GST control) | 1.39 fold enrichment (6-mer frequency, TF over GST control) | 1.31 fold enrichment (6-mer frequency, TF over GST control) | 1.23 fold enrichment (6-mer frequency, TF over GST control)
2 | AGTACT | 1.11 fold enrichment (6-mer frequency, TF over GST control) | 1.12 fold enrichment (6-mer frequency, TF over GST control) | 1.23 fold enrichment (6-mer frequency, TF over GST control) | 1.33 fold enrichment (6-mer frequency, TF over GST control) | 1.3 fold enrichment (6-mer frequency, TF over GST control) | 1.53 fold enrichment (6-mer frequency, TF over GST control) | 1.28 fold enrichment (6-mer frequency, TF over GST control) | 1.62 fold enrichment (6-mer frequency, TF over GST control)
3 | GGTCCC | 1.18 fold enrichment (6-mer frequency, TF over GST control) | 1.25 fold enrichment (6-mer frequency, TF over GST control) | 1.12 fold enrichment (6-mer frequency, TF over GST control) | 1.29 fold enrichment (6-mer frequency, TF over GST control) | 1.15 fold enrichment (6-mer frequency, TF over GST control) | 1.13 fold enrichment (6-mer frequency, TF over GST control) | 1.2 fold enrichment (6-mer frequency, TF over GST control) | 1.09 fold enrichment (6-mer frequency, TF over GST control)
4 | CCATCA | 1.29 fold enrichment (6-mer frequency, TF over GST control) | 1.19 fold enrichment (6-mer frequency, TF over GST control) | 1.17 fold enrichment (6-mer frequency, TF over GST control) | 1.12 fold enrichment (6-mer frequency, TF over GST control) | 1.25 fold enrichment (6-mer frequency, TF over GST control) | 1.12 fold enrichment (6-mer frequency, TF over GST control) | 1.12 fold enrichment (6-mer frequency, TF over GST control) | 1.05 fold enrichment (6-mer frequency, TF over GST control)
5 | CCACCC | 1.24 fold enrichment (6-mer frequency, TF over GST control) | 1.37 fold enrichment (6-mer frequency, TF over GST control) | 1.18 fold enrichment (6-mer frequency, TF over GST control) | 1.22 fold enrichment (6-mer frequency, TF over GST control) | 1.09 fold enrichment (6-mer frequency, TF over GST control) | 1.21 fold enrichment (6-mer frequency, TF over GST control) | 1.28 fold enrichment (6-mer frequency, TF over GST control) | 1.24 fold enrichment (6-mer frequency, TF over GST control)
6 | ACCCCG | 1.26 fold enrichment (6-mer frequency, TF over GST control) | 1.33 fold enrichment (6-mer frequency, TF over GST control) | 1.25 fold enrichment (6-mer frequency, TF over GST control) | 1.15 fold enrichment (6-mer frequency, TF over GST control) | 1.02 fold enrichment (6-mer frequency, TF over GST control) | 1.21 fold enrichment (6-mer frequency, TF over GST control) | 1.11 fold enrichment (6-mer frequency, TF over GST control) | 1.16 fold enrichment (6-mer frequency, TF over GST control)
7 | CGTCCT | 1.41 fold enrichment (6-mer frequency, TF over GST control) | 1.31 fold enrichment (6-mer frequency, TF over GST control) | 1.28 fold enrichment (6-mer frequency, TF over GST control) | 1.56 fold enrichment (6-mer frequency, TF over GST control) | 1.45 fold enrichment (6-mer frequency, TF over GST control) | 1.56 fold enrichment (6-mer frequency, TF over GST control) | 1.53 fold enrichment (6-mer frequency, TF over GST control) | 1.47 fold enrichment (6-mer frequency, TF over GST control)
